Compound activity from PubChem.
Most compounds without a hit are left out; they make up all but 31% or so of the library.
CYP2C9 activ – CYP2C9 (human) activation. P11712. recombinant CYP2C9, luciferin-H conversion, luminescence; active compounds read high; factor 1 = untreated enzyme, 0 = blocked. activation factor at 5 µM. actives 1.4% (n = 96,000). AID 1024;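 active = activation factor of 2 or more for CYP2C9 at a 5 µM dose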
Target sequence (P11712 whole entry, looked up): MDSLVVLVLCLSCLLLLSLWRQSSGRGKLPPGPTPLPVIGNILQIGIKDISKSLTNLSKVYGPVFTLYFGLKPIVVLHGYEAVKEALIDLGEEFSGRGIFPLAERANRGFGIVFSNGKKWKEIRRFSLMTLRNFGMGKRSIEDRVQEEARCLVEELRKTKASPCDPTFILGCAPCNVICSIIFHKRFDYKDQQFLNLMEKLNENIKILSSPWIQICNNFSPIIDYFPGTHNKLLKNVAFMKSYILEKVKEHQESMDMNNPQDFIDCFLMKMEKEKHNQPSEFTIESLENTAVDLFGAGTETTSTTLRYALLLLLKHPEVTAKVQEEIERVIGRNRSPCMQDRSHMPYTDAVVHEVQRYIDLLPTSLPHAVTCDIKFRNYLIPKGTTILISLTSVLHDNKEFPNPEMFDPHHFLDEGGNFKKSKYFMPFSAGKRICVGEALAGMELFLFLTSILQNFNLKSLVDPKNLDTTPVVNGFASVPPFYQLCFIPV
CYP2C9 inhib – human CYP2C9 inhibition; inhibition, % at 5 µM; actives 20% (n = 96,000); CYP2C9 Supersomes, luciferin-H conversion, luminescence; P11712;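 active = blocking of liver enzyme CYP2C9 beyond about 50% at 5 µM, limit read from the data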
CYP2C19 act – increases human CYP2C19 enzyme activity | AID 1025 | P33261 | activation factor at 5 µM | recombinant CYP2C19, luciferin-H EGE luminescence; active compounds read high; 0 = fully inhibited enzyme, 1 = untreated enzyme | 96,000 tested, under 10 active;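 active = activation factor of at least 2 at 5 µM in the primary screen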
CYP2C19 inhib – blocks human cytochrome P450 2C19; P33261; CYP2C19 Supersomes, luciferin-H EGE luminescence, 30 min; inhibition, % at 5 µM; actives 21% (n = 96,000);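 active = CYP2C19 inhibition above a set limit at 5 µM in the primary screen, cut at about 50% in these data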
PLAP activator – activates human placental alkaline phosphatase. P05187. AID 696. actives 1.2% (n = 96,000). purified PLAP enzyme, luminescent substrate read-out; active compounds read high. activation fold at 20 µM; in the data active = activation fold above about 2
Hits are given with their value; – = inactive; ! = a repeat was not active.

SMILES	CYP2C9 activ	CYP2C9 inhib	CYP2C19 act	CYP2C19 inhib	PLAP activator
CCCCOC(=O)Nc1ccccc1C(N)=O	–	–	–	–	–
CCn1cc(C(=O)OCC(=O)Nc2ccc(S(=O)(=O)N3CCCC3)cc2)c(=O)c2ccc(C)nc21	–	68	–	–	–
N#Cc1nc(COc2ccc(Br)cc2)oc1N1CCN(Cc2ccccc2)CC1	–	56	–	–	–
Cc1nc(CCN2C(=O)c3ccccc3C2=O)cs1	–	–	–	70	–
COc1ccc(CNC(=O)Cn2cnc3c(=O)n(C)c(=O)n(C)c32)cc1	–	–	–	–	–
O=C1CC(c2ccccc2)c2c(O)cc(O)cc2O1 (configuration not stated)	–	79	–	63	–
COC(=O)c1ccc(C(C(=O)NCc2ccccc2)N(Cc2cccs2)C(=O)c2cnccn2)cc1 (configuration not stated)	–	–	–	–	–
CCC1SC(N)=NC1=O (configuration not stated)	–	–	–	–	–
CC(=O)C1=C(O)C(=O)N(CCCO)C1c1ccccc1 (configuration not stated)	–	–	–	–	–
O=C(NCc1cccs1)Nc1cccs1	–	–	–	–	–
COC(=O)c1ccc(-c2ccco2)n1Cc1cc(C)ccc1C	–	–	–	–	–
Cc1ccc(CSc2nnnn2C)cc1	–	–	–	74.4	–
O=C(c1ccccc1-c1nc2ccccc2[nH]1)N1CCCCC1	–	–	–	–	–
COc1cccc(C2CC(=O)NC3=C2C(=O)CCC3)c1 (configuration not stated)	–	–	–	–	–
CC1(C(=O)O)Cc2ccccc2C(=O)O1 (configuration not stated)	–	–	–	–	–
O=C(Cn1c(-c2cscn2)nc2ccccc21)Nc1ccc2ccccc2c1	–	63.0	–	–	–
NC(=O)c1ccsc1NC(=O)COC(=O)Cc1cccc2ccccc12	–	–	–	97	–
CCS(=O)(=O)Nc1ccc(Cc2ccncc2)cc1	–	95	–	93	–
CCCn1nc2cc(C(=O)NCc3ccc4c(c3)OCO4)ccc2c1OCC	–	–	–	–	–
Cc1ccc(C)c(/C(O)=C2/C(=O)C(=O)N(CCN3CCOCC3)C2c2ccco2)c1 (configuration not stated)	–	–	–	–	–
Cc1onc(-c2ccccc2Cl)c1C(=O)Nc1ccccc1N1CCOCC1	–	69	–	61	–
Cc1ccc(-n2c(SCC(=O)Nc3cc(C)on3)nc3c([nH]c4ccccc43)c2=O)cc1	–	–	–	–	–
Cc1ccc(NC(=O)N2CCc3ccccc3C2)cc1	–	–	–	93	–
O=C(c1ccc(Cl)cc1)N1CCC(O)(CSc2ccc(Cl)cc2Cl)CC1	–	–	–	–	–
CC(c1ccccc1)C1C(C#N)=C(N)SC(N)=C1C#N (configuration not stated)	–	–	–	93	–
SMILES	CYP2C9 activ	CYP2C9 inhib	CYP2C19 act	CYP2C19 inhib	PLAP activator
CCOC(=O)N1CCN(c2ccc(C(=O)c3ccccc3)cc2F)CC1	–	86.9	–	76.5	–
Cc1cccc(-n2c(CCn3nc(C)c([N+](=O)[O-])c3C)n[nH]c2=S)c1	–	–	–	–	2.1
O=C(Nc1ccc(-c2nnc(-c3ccco3)o2)cc1)C(c1ccccc1)c1ccccc1	–	72	–	–	–
CCOC(=O)c1cc(NC(=O)Nc2ccccc2OC)c(C)nc1C	–	–	–	–	–
COC(=O)C1=C(C)N(c2ccc(C)c(C)c2)/C(=C/c2cccs2)C1=O	–	–	–	–	–
COc1ccc(N(CC(=O)NCCSCc2c(F)cccc2Cl)S(C)(=O)=O)cc1OC	–	86.7	–	–	–
CC(=O)Nc1ccc(NC(=O)CN(C)CCC#N)cc1	–	–	–	–	–
CCN(CCO)c1ncnc2c1sc1nc(CC(C)C)c3c(c12)CC(C)(C)OC3	–	69	–	–	–
